PubChem BioAssay (NCI)
Compounds without any hit were thinned out: in the full panel of roughly 83,000, 20% have a hit.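 Method: cells in 96-well plates; compound added at one concentration; 48 h incubation; percent growth measured; values under 10 scored active.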 Active and inactive are the calls of the source.

Tests used:
Experiment in all cases: NCI-60 one-dose screen, 48 h (100 = growth as untreated, 0 = no growth, -100 = all killed)
Settings in all cases: 10 µM unless noted
T-47D breast = tested on: T-47D breast
MDA-MB-435 melanoma = tested on: MDA-MB-435 melanoma
SW-620 colon = tested on: SW-620 colon
MCF7 breast = tested on: MCF7 breast
HCT-116 colon = tested on: HCT-116 colon
HCC-2998 colon = tested on: HCC-2998 colon
KM12 colon = tested on: KM12 colon
BT-549 breast = tested on: BT-549 breast

Measured: growth

O=C(N/N=C/c1c(Cl)cccc1Cl)c1ccccc1Nc1ccnc(C(F)(F)F)c1
inactive: T-47D breast 51.8% | MDA-MB-435 melanoma 82.9% | SW-620 colon 86.3% | MCF7 breast 46% | HCT-116 colon 64.9% | HCC-2998 colon 71.5% | KM12 colon 74.7%

CCC(=O)Oc1ccc2c(c1)CC[C@@H]1[C@@H]2CC[C@]2(C)C[C@H](OC(=O)CC)C[C@@H]12
active: MDA-MB-435 melanoma 0.38%
inactive: T-47D breast 83.7% | BT-549 breast 60.1% | MCF7 breast 68.5% | HCT-116 colon 50.5% | HCC-2998 colon 85% | KM12 colon 53.5%

COc1cc(CNC(=O)CSc2nc3ccccc3c(=O)n2Cc2cc(OC)c(OC)c(OC)c2)cc(OC)c1OC
inactive: T-47D breast 89.7% | BT-549 breast 104% | MDA-MB-435 melanoma 103% | MCF7 breast 92.7% | HCT-116 colon 97.5% | KM12 colon 102%

CC(=O)Nc1ccc(S(=O)(=O)NC(CCC(=O)Nc2ccc(Cl)cc2)C(=O)O)cc1 (stereo not given)
inactive: T-47D breast 80.4% | MDA-MB-435 melanoma 85.2% | SW-620 colon 99.6% | MCF7 breast 84.8% | HCT-116 colon 102% | HCC-2998 colon 103% | KM12 colon 94.5%

COc1ccc(C(=O)c2cc(OC)c(OC)c(OC)c2)cc1/C=C/C(=O)c1ccc(O)cc1
active: BT-549 breast 7.62% | HCT-116 colon -23.2% | HCC-2998 colon -22.4% | KM12 colon 2.74%
inactive: T-47D breast 37.3% | MDA-MB-435 melanoma 18.9% | MCF7 breast 12.1%

COC(=O)[C@H]1[C@H](OC)[C@@H](OC(=O)/C=C/c2ccncc2)CC2CN3CCc4c([nH]c5cc(OC)ccc45)[C@@H]3C[C@@H]21 (stereo not given in full)
inactive: T-47D breast 36.8% | MDA-MB-435 melanoma 77.9% | SW-620 colon 74% | MCF7 breast 55.9% | HCT-116 colon 61.1% | HCC-2998 colon 122% | KM12 colon 93.6%

CC(=O)Nc1ccc(S(=O)(=O)N2C(=O)CCC2C(=O)Nc2ccc(Br)cc2)cc1 (stereo not given)
active: T-47D breast 1.46% | MCF7 breast 9.58%
inactive: MDA-MB-435 melanoma 27.6% | SW-620 colon 38.2% | HCT-116 colon 19.5% | HCC-2998 colon 49.4% | KM12 colon 23.1%

O=C(/C=C/c1ccccc1)n1c(-c2ccc(Cl)cc2)nc2ccccc21
inactive: MCF7 breast 10.3%
active: T-47D breast -4.25% | BT-549 breast -50.5% | MDA-MB-435 melanoma -44.3% | HCT-116 colon -71.5% | HCC-2998 colon 5.08% | KM12 colon -62.9%

COc1cc2c(cc1OCCCCn1c(-c3cc(=O)c4ccccc4o3)nc3ccccc31)N=C[C@@H]1CCCN1C2=O
inactive: T-47D breast 79.4% | BT-549 breast 101% | MDA-MB-435 melanoma 94.9% | MCF7 breast 72.6% | HCT-116 colon 101% | HCC-2998 colon 128% | KM12 colon 105%

NC(=O)c1c(NC(=O)c2ccc3c(c2)OCO3)sc2c1CCC(=O)C2
inactive: HCC-2998 colon 12.5%
active: T-47D breast -39.7% | BT-549 breast -6.08% | MDA-MB-435 melanoma 2.97% | MCF7 breast -7.93% | HCT-116 colon -56.3% | KM12 colon -20.6%

Clc1ccc([I+]c2ccc(Cl)cc2Cl)c(Cl)c1
active: T-47D breast -44.9% | BT-549 breast 7.13% | MCF7 breast -30.9% | HCT-116 colon -37.7%
inactive: MDA-MB-435 melanoma 82.2% | HCC-2998 colon 58.3% | KM12 colon 39.3%

COc1ccc(Cn2cc(COc3cc(/C=C/C(=O)c4cc(OC)c(OC)c(OC)c4)ccc3OC)nn2)cc1
inactive: T-47D breast 65.4% | BT-549 breast 30.8% | MDA-MB-435 melanoma 12.5% | MCF7 breast 21.3% | HCT-116 colon 17.9% | HCC-2998 colon 110% | KM12 colon 15.8%

COc1cccc2cc(-c3cc4ccccc4[nH]3)c(=NC(=O)c3ccc(Cl)cc3)oc12
active: SW-620 colon 7.3%
inactive: BT-549 breast 62.7% | MDA-MB-435 melanoma 33.1% | MCF7 breast 73.5% | HCT-116 colon 26.9% | HCC-2998 colon 75.7% | KM12 colon 33.9%

COc1cc(/C=C2\CCCC3=C2N=C2SC(C)=NN2C3c2cc(OC)c(OC)c(OC)c2)cc(OC)c1OC (stereo not given)
active: MDA-MB-435 melanoma -63.9% | HCT-116 colon -71.6% | KM12 colon -37.8%
inactive: T-47D breast 37.6% | SW-620 colon 10.3% | MCF7 breast 12.5% | HCC-2998 colon 55.4%

CCn1cc(C(=O)O)c(=O)c2cc(F)c(N3CCN(S(=O)(=O)c4ccc(OC)c(OC)c4)CC3)cc21
inactive: T-47D breast 87.2% | BT-549 breast 105% | MDA-MB-435 melanoma 98.9% | MCF7 breast 100% | HCT-116 colon 105% | HCC-2998 colon 104% | KM12 colon 96.2%

CCN(CC)P(=O)(N(CC)CC)N(CCCSC/C=C(\C)CC/C=C(\C)CCC=C(C)C)CCCN1CCN(C)CC1
inactive: T-47D breast 88.9% | BT-549 breast 102% | MDA-MB-435 melanoma 100% | MCF7 breast 97.6% | HCT-116 colon 97.1% | HCC-2998 colon 104% | KM12 colon 108%

CC(=O)Nc1ccc(S(=O)(=O)N2C(=O)CCC2C(=O)Nc2ccccc2)cc1 (stereo not given)
inactive: T-47D breast 17.6% | MDA-MB-435 melanoma 27.7% | SW-620 colon 30.2% | MCF7 breast 19.2% | HCT-116 colon 26.5% | HCC-2998 colon 30.5% | KM12 colon 12.4%

CCN1C(=S)N(CC)C2Nn3c(s/c(=C4\C(=O)N(C)c5ccccc54)c3=O)=NC21 (stereo not given)
active: MDA-MB-435 melanoma -43.1% | HCT-116 colon 7.36%
inactive: BT-549 breast 74.7% | SW-620 colon 41.1% | MCF7 breast 29.8% | HCC-2998 colon 79% | KM12 colon 27.4%

O=S(=O)(NCCCNc1nccc(-c2c(-c3ccc(F)c(O)c3)nc3sccn23)n1)c1ccc(Cl)cc1
inactive: T-47D breast 66.1% | BT-549 breast 101% | MDA-MB-435 melanoma 32.5% | MCF7 breast 77.2% | HCT-116 colon 46.3% | HCC-2998 colon 112% | KM12 colon 75.1%

COc1cc(-c2nc(-c3nc4ccccc4[nH]3)cc3c2[nH]c2ccccc23)cc(OC)c1OC
inactive: T-47D breast 25% | BT-549 breast 27% | MDA-MB-435 melanoma 31.1% | MCF7 breast 42.6% | HCT-116 colon 23% | HCC-2998 colon 57.3% | KM12 colon 18.7%

COc1ccc2c(c1)C(=O)/C(=C/c1ccc(O)cc1)O2
active: SW-620 colon 9.11% | HCT-116 colon 8.95%
inactive: T-47D breast 59.8% | MDA-MB-435 melanoma 93.2% | MCF7 breast 22.8% | HCC-2998 colon 114% | KM12 colon 101%

COc1ccc(/C=C/C(=O)c2cccc(B(O)O)c2)cc1O
inactive: T-47D breast 32.4% | BT-549 breast 13.9% | MCF7 breast 24.3% | HCC-2998 colon 54.3%
active: SW-620 colon 9.61% | HCT-116 colon 3.16% | KM12 colon 3.44%

CNC(C)=O
inactive: BT-549 breast 76.3% | MDA-MB-435 melanoma 105% | SW-620 colon 105% | MCF7 breast 90.5% | HCT-116 colon 105% | HCC-2998 colon 101%

COc1ccc(-c2nc3sccn3c2-c2ccnc(NCCCNS(=O)(=O)c3ccc4ccccc4c3)n2)cc1
inactive: T-47D breast 32.6% | BT-549 breast 65.3% | MDA-MB-435 melanoma 50% | MCF7 breast 52.2% | HCT-116 colon 60.2% | HCC-2998 colon 84.1% | KM12 colon 50.1%

COc1cc(C2C=C(C)N=C3SC(C)=NN32)cc(OC)c1OC (stereo not given)
inactive: T-47D breast 92.3% | MDA-MB-435 melanoma 112% | SW-620 colon 112% | MCF7 breast 91.6% | HCT-116 colon 106% | HCC-2998 colon 107% | KM12 colon 102%

CCC(=O)Oc1cc(/C=C/C(=O)O[C@H]2C[C@H]3CN4CCc5c([nH]c6cc(OC)ccc56)[C@@H]4C[C@@H]3[C@@H](C(=O)OC)[C@@H]2OC)ccc1OC
inactive: T-47D breast 60.6% | MDA-MB-435 melanoma 67.1% | SW-620 colon 83% | MCF7 breast 48.2% | HCT-116 colon 53.3% | HCC-2998 colon 115% | KM12 colon 95.3%
